Screens (PubChem)
MCF10A rerep – induces DNA re-replication in MCF 10a normal breast cells | AID 624296 | hit rate 2.9% among 350,000 | MCF 10A DNA re-replication, Hoechst nuclear intensity, 48 h | Potency, µM (top dose mostly 46.1 µM), for inactives: at the highest dose activity, positive = re-replication, most hits filed as activators; note: potency is the fitted concentration of half-maximal effect; % of control where 0% means no effect; nearly all actives have a fitted effect of over 50% in size
IL-1B inflam inh – inhibitors of inflammasome signaling (IL-1 beta secretion); THP-1 LPS/ATP IL-1B secretion, AlphaLISA, 16 h; stronger effect = lower value; activity change, % at 57.5 µM; hit rate 4.7% among 360,000; AID 743279; in the data active = activity change below about -50%; inconclusive = mostly about -30% to -49%; note: % is set by controls: 0 for no effect and ±100 for the full control effect
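THP-1 cells pretreated 1 hr with compounds (up to 57.5 uM final), then stimulated with LPS (250 ng/mL final) plus ATP (1.25 mM final); secreted IL-1B measured by AlphaLISA after 16 hr, decreased signal indicating inhibition.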
TDP1 cell noCPT – qHTS for Inhibitors of human tyrosyl-DNA phosphodiesterase 1 (TDP1): qHTS in cells in absence of CPT | hit rate 15% among 420,000 | Potency, µM (titrated, usually from 46.2 µM), inactives show top-dose activity change, negative = growth inhibition, actives largely listed as inhibitors | DT40 Tdp1-/- hTDP1 cells, no CPT, ATP luminescence, 48 h; note: potency is the fitted concentration of half-maximal effect; % is set by controls: 0 for no effect and ±100 for the full control effect; nearly all actives have a fitted effect of over 55% in size
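DT40 Tdp1-/-;hTDP1 cells, no CPT (DMSO vehicle only), 400 cells/well; compounds pin-transferred; ≥48 hr, 37 °C; CellTiter-Glo 30 min RT dark, luminescence read.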
SW480 rereplic – inducers of DNA re-replication in SW480 colon cancer cells | SW480 DNA re-replication, Hoechst DNA content imaging, 48 h | Potency, µM (highest dose often 46.1 µM), without a hit: at the highest dose re-replication activation, most hits filed as activators | hit rate 1.8% among 340,000; note: potency is the fitted concentration of half-maximal effect; % of control where 0% means no effect; nearly all actives have a fitted effect of over 55% in size
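Image-based read-out: total Hoechst fluorescence of nuclei (405 nm excitation, 500-530 nm emission), with hits raising the fraction of high-intensity nuclei. SW480 colon cells incubated 48 hr with compounds at 37 C.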
BCR signal inh – chronic active BCR signaling inhibition | Potency, µM (titrated, usually from 46.1 µM), without a hit: at the highest dose activity change, negative = inhibition, usual class: inhibitors | hit rate 0.05% among 340,000 | AID 493014 | ABC-DLBCL IkBa-CBG/CBR reporter, luminescence ratio, 4 h; active = well fitted inhibition curve with a large enough effect in the signal ratio, with a control signal flat, not every such curve was filed as active; inconclusive = small, poorly fitted or top-dose-only effect, or effect the other way, or a change in a side signal; the % refers to the signal ratio;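 note: potency is the fitted concentration of half-maximal effect; plate controls were basal doxycycline-induced cells for no effect and cells given 10 µM MG132 for full effect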
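TMD8 human ABC-DLBCL cells with doxycycline-inducible IκBα–green luciferase fusion and unfused red luciferase, in 0.5% FBS medium; compounds up to 46 uM, 4 h at 37C. Green/red luminescence ratio, filter-overlap corrected, fitted to concentration-response curves.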
DT40 TDP1 CPT – growth inhibition of DT40 Tdp1-/-;hTDP1 cells with camptothecin (screen for TDP1 inhibitors); AID 686979; chicken DT40 Tdp1-/-;hTDP1 cells + 20 nM CPT, ATP luminescence, 48 h; Potency, µM (doses to about 46.2 µM), for inactives: at the top dose activity change, negative = growth inhibition, most hits filed as inhibitors; hit rate 12% among 420,000; note: potency is the fitted concentration of half-maximal effect; % is set by controls: 0 for no effect and ±100 for the full control effect; nearly all actives have a fitted effect of over 55% in size
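Chicken DT40 Tdp1-/- cells complemented with human TDP1, 400 cells/well, exposed to compounds plus 20 nM camptothecin for at least 48 h at 37 C; viability read as ATP content by CellTiter-Glo luminescence.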
Active calls of the source: *. Sampled rows, rich in hits. Any-hit rate of the full collection: about 19%. Unless noted, calls come from the whole dose curve; as a rule, active = well fitted curve in the direction sought with a large enough effect; inconclusive = small, poorly fitted or top-dose-only effect, or another doubt; inactive = no such curve, though single readings can be large; an effect the other way counts as inactive or inconclusive.

For O=C(COC(=O)c1cccc(Cl)c1)Nc1cc(S(=O)(=O)N2CCOCC2)ccc1N1CCOCC1 the results were MCF10A rerep 8%, IL-1B inflam inh 3, TDP1 cell noCPT -17%, SW480 rereplic -2% and DT40 TDP1 CPT -22%.
For COCCCN1CC(=O)N2C(c3cccc(OC)c3OC)c3[nH]c4ccccc4c3C[C@H]2C1=O (some centres undefined) the results were MCF10A rerep -3%, IL-1B inflam inh -16, TDP1 cell noCPT -4%, SW480 rereplic -6%, BCR signal inh -8% and DT40 TDP1 CPT -7%.
`O=C(NCC1CCCO1)C(c1cccs1)N(Cc1cccs1)C(=O)Cn1nnc(-c2cccs2)n1` (centres undefined) gave MCF10A rerep 12%, IL-1B inflam inh -4, TDP1 cell noCPT 18µM*, SW480 rereplic -1%, BCR signal inh -3% and DT40 TDP1 CPT 16µM*.
`Cn1c(=O)[nH]c(=O)c2c1nc(SCC(O)CCl)n2Cc1ccccc1` (centres undefined) gave MCF10A rerep 25%, IL-1B inflam inh 11, TDP1 cell noCPT inconclusive, SW480 rereplic 16%, BCR signal inh -7% and DT40 TDP1 CPT 12µM*.
Screening Cc1ccc(S(=O)(=O)N2[C@@H](c3ccc(Cl)c(Cl)c3)C(C(=O)O)=C[C@H]2C(C)(C)C)cc1 returned MCF10A rerep 17%, IL-1B inflam inh -9, TDP1 cell noCPT inconclusive, SW480 rereplic 15%, BCR signal inh 0% and DT40 TDP1 CPT inconclusive.
O=c1[nH]c2ccccc2n1Cc1ccc(F)cc1 was read as MCF10A rerep -3%, IL-1B inflam inh -5, TDP1 cell noCPT -16%, SW480 rereplic -4%, BCR signal inh 0% and DT40 TDP1 CPT inconclusive.
`Cc1ccc(-n2ncc(C(=O)NCCc3c[nH]c4ccccc34)c2C2CCN(C(=O)OC(C)(C)C)CC2)cc1C` gave TDP1 cell noCPT inconclusive and DT40 TDP1 CPT 16µM*.
CCCC(=O)c1cc2ccccc2oc1=O was read as MCF10A rerep -1%, IL-1B inflam inh 1, TDP1 cell noCPT -2%, SW480 rereplic -5%, BCR signal inh -2% and DT40 TDP1 CPT 7%.
`CC(C)C(N)c1csc(Nc2ccc(S(C)(=O)=O)cc2)n1` (centres undefined) gave IL-1B inflam inh -26, TDP1 cell noCPT 0% and DT40 TDP1 CPT 7%.
For Cc1ccc(Cl)c(OCCCN(C)Cc2ccccc2)c1 the results were MCF10A rerep 12%, IL-1B inflam inh -77*, TDP1 cell noCPT inconclusive, SW480 rereplic inconclusive, BCR signal inh 7% and DT40 TDP1 CPT -18%.
For CCCCCCCCCCCCN1[C@@H](CC(=O)OC)c2cc(F)ccc2S1(=O)=O the results were MCF10A rerep 5%, IL-1B inflam inh 15, TDP1 cell noCPT 10µM*, SW480 rereplic -6% and DT40 TDP1 CPT inconclusive.
`COc1cccc(/C=C/C(=O)c2ccc(C)c([N+](=O)[O-])c2)c1` gave MCF10A rerep 6.5µM*, IL-1B inflam inh -83*, TDP1 cell noCPT 21µM*, SW480 rereplic inconclusive, BCR signal inh 0% and DT40 TDP1 CPT inconclusive.
For COc1ccc(C2=C(c3ccccc3)OC(OC)c3cc(F)ccc32)cn1 (centres undefined) the results were IL-1B inflam inh -6, TDP1 cell noCPT inconclusive and DT40 TDP1 CPT -22%.
`COc1ccc(S(=O)(=O)NCc2ccc(C(=O)NCCN(C)Cc3ccccc3)cc2)cc1` gave IL-1B inflam inh -20, TDP1 cell noCPT 21µM* and DT40 TDP1 CPT 18µM*.
For COc1ccc(NC(=O)CN(C)C(=O)c2cccc(S(=O)(=O)N3CCN(c4ccc(F)cc4)CC3)c2)cc1 the results were MCF10A rerep 5%, IL-1B inflam inh inconclusive, TDP1 cell noCPT inconclusive, SW480 rereplic -11% and DT40 TDP1 CPT 13µM*.
Screening N#CCCN(C(=S)NC(=O)c1cccs1)c1ccccc1F returned MCF10A rerep 1%, IL-1B inflam inh 4, TDP1 cell noCPT -28%, SW480 rereplic 0%, BCR signal inh inconclusive and DT40 TDP1 CPT inconclusive.
`Cc1ccc(Cc2nc3ccccc3nc2SCC(=O)N2CCCCC2)cc1` gave TDP1 cell noCPT 21µM* and DT40 TDP1 CPT inconclusive.
`Cc1ccccc1CSCC(=O)c1c(N)n(CC(C)C)c(=O)n(C)c1=O` gave MCF10A rerep 15%, IL-1B inflam inh -7, TDP1 cell noCPT 23µM*, SW480 rereplic -7%, BCR signal inh inconclusive and DT40 TDP1 CPT inconclusive.
COc1cccc2cc(C(=O)N3CCc4ccccc4C3)c(=O)oc12 was read as MCF10A rerep -1%, IL-1B inflam inh 18, TDP1 cell noCPT -23%, SW480 rereplic -5%, BCR signal inh inconclusive and DT40 TDP1 CPT -9%.
Screening CCOC(=O)C1CCN(Cc2cc(C(C)C)c(O)c(C(C)C)c2)CC1 returned MCF10A rerep inconclusive, IL-1B inflam inh -12, TDP1 cell noCPT 9.2µM*, SW480 rereplic 2%, BCR signal inh -4% and DT40 TDP1 CPT 9.2µM*.
Screening Nc1nc(N)c2snnc2n1 returned TDP1 cell noCPT inconclusive and DT40 TDP1 CPT 2%.
Screening Cn1c2c(c(=O)n(C)c1=O)C(C(F)(F)F)(C(F)(F)F)N=C(c1ccccc1Cl)N2 returned MCF10A rerep 4%, IL-1B inflam inh 22, TDP1 cell noCPT inconclusive, SW480 rereplic -3%, BCR signal inh inconclusive and DT40 TDP1 CPT 23µM*.
For COc1cccc(NC(=S)NCCN2CCOCC2)c1 the results were MCF10A rerep 1%, IL-1B inflam inh 25, TDP1 cell noCPT -6%, SW480 rereplic -1%, BCR signal inh -2% and DT40 TDP1 CPT -1%.
`OC(CCN1CCC2CCC(C2)C1)c1ccc(Br)cc1` (centres undefined) gave MCF10A rerep 17%, IL-1B inflam inh -7, TDP1 cell noCPT inconclusive, SW480 rereplic 15µM* and DT40 TDP1 CPT -3%.
